# Data published in the supplement of paper PMC8728848.
# This excerpt belongs to a sample that is enriched for the strongest signals.
# B1: SSR2 (Sclerotium rolfsii) (protein)
# chain: MVYKITVRVYQTNPDAFFHPVEKTVWKYANGGTWSITDDQHVLTMGGSGTSGTLRFHADNGESFTATFGVHNYKRWCDIVTNLAADETGMVINQQYYSQKNREEARERQLSNYQVKNAKGRNFQIVYTEAEGNDLHANLIIG
# Experiments:
# Assay in all cases: glycan array binding signal (z-score within array); higher = stronger binding
# Details in all cases: glycan notation: IUPAC condensed, linker removed
# Glc(a1-4)Glc = molecular target: Glc(a1-4)Glc
# Method in brief: (§1)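 Glycan array binding is given as a within-array Z-score, which can be read as non-binding when negative. The arrays, 3228 of them, came from the Consortium for Functional Glycomics database and were retained only where the protein sequence was available. Z-scores were averaged across arrays of the same protein sequence at different concentrations or buffers and across linkers.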
# GlcA(b1-3)Gal = molecular target: GlcA(b1-3)Gal
# Method in brief: as §1
# [1] = molecular target: GlcNAc(a1-3)Gal(b1-4)GlcNAc
# Method in brief: as §1
# [2] = molecular target: GlcNAc(a1-4)Gal(b1-4)GlcNAc(b1-3)Gal(b1-4)GlcNAc(b1-3)Gal(b1-4)GlcNAc
# Method in brief: as §1
# [3] = molecular target: GlcNAc(a1-6)Gal(b1-4)GlcNAc
# Method in brief: as §1
# [4] = molecular target: GlcNAc(b1-2)Man(a1-3)[GlcNAc(b1-2)Man(a1-6)]Man(b1-4)GlcNAc(b1-4)GlcNAc
# Method in brief: as §1
# [5] = molecular target: GlcNAc(b1-2)Man(a1-3)[GlcNAc(b1-4)][GlcNAc(b1-2)Man(a1-6)]Man(b1-4)GlcNAc(b1-4)[Fuc(a1-6)]GlcNAc
# Method in brief: as §1
# [6] = molecular target: GlcNAc(b1-2)[GlcNAc(b1-6)]Man(a1-6)[GlcNAc(b1-2)Man(a1-3)]Man(b1-4)GlcNAc(b1-4)GlcNAc
# Method in brief: as §1
# [7] = molecular target: GlcNAc(b1-2)[GlcNAc(b1-6)]Man(a1-6)[GlcNAc(b1-2)Man(a1-3)]Man(b1-4)GlcNAc(b1-4)[Fuc(a1-6)]GlcNAc
# Method in brief: as §1
# [8] = molecular target: GlcNAc(b1-3)Gal(b1-3)GalNAc
# Method in brief: as §1
# [9] = molecular target: GlcNAc(b1-3)Gal(b1-4)GlcNAc(b1-3)Gal(b1-4)GlcNAc
# Method in brief: as §1
# [10] = molecular target: GlcNAc(b1-3)Gal(b1-4)GlcNAc(b1-3)Gal(b1-4)GlcNAc(b1-3)Gal(b1-4)GlcNAc(b1-3)Gal(b1-4)GlcNAc(b1-2)[GlcNAc(b1-3)Gal(b1-4)GlcNAc(b1-3)Gal(b1-4)GlcNAc(b1-3)Gal(b1-4)GlcNAc(b1-3)Gal(b1-4)GlcNAc(b1-6)]Man(a1-6)[GlcNAc(b1-3)Gal(b1-4)GlcNAc(b1-3)Gal(b1-4)GlcNAc(b1-3)Gal(b1-4)GlcNAc(b1-3)Gal(b1-4)GlcNAc(b1-2)Man(a1-3)]Man(b1-4)GlcNAc(b1-4)[Fuc(a1-6)]GlcNAc
# Method in brief: as §1
# [11] = molecular target: GlcNAc(b1-3)Gal(b1-4)GlcNAc(b1-3)[GlcNAc(b1-3)Gal(b1-4)GlcNAc(b1-3)]GalNAc
# Method in brief: as §1
# [12] = molecular target: GlcNAc(b1-3)Gal(b1-4)GlcNAc(b1-6)[GlcNAc(b1-3)Gal(b1-3)]GalNAc
# Method in brief: as §1
# GlcNAc(b1-3)Man = molecular target: GlcNAc(b1-3)Man
# Method in brief: as §1
# [13] = molecular target: Man(a1-2)Man(a1-3)[Man(a1-6)]Man(a1-6)[Man(a1-2)Man(a1-3)]Man(b1-4)GlcNAc(b1-4)GlcNAc
# Method in brief: as §1
# [14] = molecular target: Man(a1-2)Man(a1-6)[Man(a1-3)]Man(a1-6)[Man(a1-2)Man(a1-2)Man(a1-3)]Man
# Method in brief: as §1
# [15] = molecular target: Man(a1-3)[Man(a1-6)]Man(a1-6)[Man(a1-2)Man(a1-3)]Man(b1-4)GlcNAc(b1-4)GlcNAc
# Method in brief: as §1
# [16] = molecular target: Neu5Ac(a2-3)Gal(b1-3)GalNAc(b1-4)[Neu5Ac(a2-3)]Gal(b1-4)Glc
# Method in brief: as §1
# [17] = molecular target: Neu5Ac(a2-3)Gal(b1-3)[Neu5Ac(a2-6)]GlcNAc(b1-3)[Fuc(a1-3)[Gal(b1-4)]GlcNAc(b1-6)]Gal(b1-4)Glc
# Method in brief: as §1
# [18] = molecular target: Neu5Ac(a2-3)Gal(b1-4)GlcNAc(b1-2)Man(a1-3)[GlcNAc(b1-4)][Neu5Ac(a2-3)Gal(b1-4)GlcNAc(b1-2)Man(a1-6)]Man(b1-4)GlcNAc(b1-4)GlcNAc
# Method in brief: as §1
# [19] = molecular target: Neu5Ac(a2-3)Gal(b1-4)GlcNAc(b1-3)Gal(b1-4)GlcNAc(b1-3)[Neu5Ac(a2-3)Gal(b1-4)GlcNAc(b1-3)Gal(b1-4)GlcNAc(b1-6)]GalNAc
# Method in brief: as §1
# [20] = molecular target: Neu5Ac(a2-3)Gal(b1-4)GlcNAc(b1-3)Gal(b1-4)GlcNAc(b1-6)[Gal(b1-3)]GalNAc
# Method in brief: as §1
# [21] = molecular target: Neu5Ac(a2-3)GalNAc(b1-4)GlcNAc
# Method in brief: as §1
# [22] = molecular target: Neu5Ac(a2-6)Gal(b1-4)GlcNAc(b1-2)Man(a1-3)Man(b1-4)GlcNAc(b1-4)GlcNAc
# Method in brief: as §1
# [23] = molecular target: Neu5Ac(a2-6)Gal(b1-4)GlcNAc(b1-3)Gal(b1-3)GlcNAc
# Method in brief: as §1
# [24] = molecular target: Neu5Ac(a2-8)Neu5Ac(a2-3)Gal(b1-3)GalNAc(b1-4)[Neu5Ac(a2-3)]Gal(b1-4)Glc
# Method in brief: as §1
# [25] = molecular target: Neu5Ac9Ac(a2-6)Gal(b1-4)GlcNAc
# Method in brief: as §1
# [26] = molecular target: Neu5Gc(a2-3)Gal(b1-4)[Fuc(a1-3)]GlcNAc
# Method in brief: as §1
# [27] = molecular target: Neu5Gc(a2-8)Neu5Gc(a2-6)Gal(b1-4)GlcNAc
# Method in brief: as §1
binder,measurement,setting,value
B1,glycan array binding signal (z-score),Glc(a1-4)Glc,-0.262
same,glycan array binding signal (z-score),GlcA(b1-3)Gal,-0.282
same,glycan array binding signal (z-score),[1],3.71
same,glycan array binding signal (z-score),[2],6.99
same,glycan array binding signal (z-score),[3],0.528
same,glycan array binding signal (z-score),[4],6.77
same,glycan array binding signal (z-score),[5],2.85
same,glycan array binding signal (z-score),[6],4.32
same,glycan array binding signal (z-score),[7],4.49
same,glycan array binding signal (z-score),[8],3.63
same,glycan array binding signal (z-score),[9],0.873
same,glycan array binding signal (z-score),[10],1.3
same,glycan array binding signal (z-score),[11],0.552
same,glycan array binding signal (z-score),[12],1.62
same,glycan array binding signal (z-score),GlcNAc(b1-3)Man,-0.149
same,glycan array binding signal (z-score),[13],-0.276
same,glycan array binding signal (z-score),[14],-0.303
same,glycan array binding signal (z-score),[15],-0.244
same,glycan array binding signal (z-score),[16],-0.28
same,glycan array binding signal (z-score),[17],-0.288
same,glycan array binding signal (z-score),[18],-0.284
same,glycan array binding signal (z-score),[19],-0.267
same,glycan array binding signal (z-score),[20],0.625
same,glycan array binding signal (z-score),[21],-0.279
same,glycan array binding signal (z-score),[22],-0.286
same,glycan array binding signal (z-score),[23],-0.286
same,glycan array binding signal (z-score),[24],-0.271
same,glycan array binding signal (z-score),[25],-0.291
same,glycan array binding signal (z-score),[26],-0.284
same,glycan array binding signal (z-score),[27],-0.286
